Assay results taken from the supplement of paper PMC9135407.
Where “and” joins values, the source holds several entries; their conditions need not be identical. Equal values may be shown once. Where a name gives a salt, the structure may show the parent alone. Among all 5,800 compounds or so, about 620 (11%) showed activity. The list comes from a sample in which actives are over-represented; it also holds similar structures and randomly drawn compounds. A number with no mark means an inactive call.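 The calls were made as follows: active = score above a cut-off or among the top three wells of a plate; in these data no inactive exceeds 0.85.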

Tested on: primary human hepatic stellate cells (donor 1)
Experiment: scaled lipid accumulation score (0 = DMSO-like, 1 = nortriptyline-like); higher = stronger HSC inactivation (lipid re-accumulation), active = hit call of the paper
Details: 48 h
[1] = library stock concentration: 10 mM
[2] = library stock concentration: 3.33 mM
[3] = library stock concentration: 1 mM
[4] = library stock concentration: 80 uM
[5] = library stock concentration: 400 uM
[6] = library stock concentration: 2 mM

Compound: CN[C@H]1CC[C@@H](c2ccc(Cl)c(Cl)c2)c2ccccc21 [Sertraline hydrochloride]
- scaled lipid accumulation score (library stock concentration: 5.8 mM): 0.777
- scaled lipid accumulation score [1]: ≤ -0.055 and 0.281 and 0.318

Compound: CN[C@H]1CC[C@@H](c2ccc(Cl)c(Cl)c2)c2ccccc21 [Sertraline] [listing 1 of 2 here]
- scaled lipid accumulation score: 1.23 (active)

Compound: CN[C@H]1CC[C@@H](c2ccc(Cl)c(Cl)c2)c2ccccc21 [Sertraline] [listing 2 of 2 here]
- scaled lipid accumulation score [1]: 0.147 and 0.63

Compound: CN[C@H]1CC[C@@H](c2ccc(Cl)c(Cl)c2)c2ccccc21 [Sertraline HCl]
- scaled lipid accumulation score [2]: 0.103
- scaled lipid accumulation score [1]: 0.033

Compound: CC(C)[C@H](NC(=O)CNC(=O)OC(C)(C)C)C(=O)N[C@H](C=O)C(C)C
- scaled lipid accumulation score (library stock concentration: 14 mM): 0.022

Compound: COc1ccc2c3c([nH]c2c1)[C@H]1C[C@H]2[C@H](C[C@@H](O)[C@H](OC)[C@H]2C(=O)O)CN1CC3 [Reserpinic acid hydrochloride]
- scaled lipid accumulation score: ≤ 0

Compound: COC(=O)[C@H]1[C@H]2C[C@@H]3c4[nH]c5cc(OC)ccc5c4CCN3C[C@H]2C[C@@H](OC(=O)c2cc(OC)c(OC)c(OC)c2)[C@@H]1OC [Reserpine] [listing 1 of 3 here]
- scaled lipid accumulation score [1]: 1.18 (active)

Compound: COC(=O)[C@H]1[C@H]2C[C@@H]3c4[nH]c5cc(OC)ccc5c4CCN3C[C@H]2C[C@@H](OC(=O)c2cc(OC)c(OC)c(OC)c2)[C@@H]1OC [Reserpine] [listing 2 of 3 here]
- scaled lipid accumulation score: ≤ 0
- scaled lipid accumulation score [1]: 0.574 and 0.771

Compound: COC(=O)[C@H]1[C@H]2C[C@@H]3c4[nH]c5cc(OC)ccc5c4CCN3C[C@H]2C[C@@H](OC(=O)/C=C/c2cc(OC)c(OC)c(OC)c2)[C@@H]1OC [Rescinnamin]
- scaled lipid accumulation score: 0.478

Compound: CCOC(=O)Oc1c(OC)cc(C(=O)O[C@@H]2C[C@@H]3CN4CCc5c([nH]c6cc(OC)ccc56)[C@H]4C[C@@H]3[C@H](C(=O)OC)[C@H]2OC)cc1OC [Syrosingopine]
- scaled lipid accumulation score: 0.248

Compound: COC(=O)[C@H]1[C@H]2C[C@@H]3c4[nH]c5cc(OC)ccc5c4CCN3C[C@H]2C[C@@H](OC(=O)c2cc(OC)c(OC)c(OC)c2)[C@@H]1OC [Reserpine] [listing 3 of 3 here]
- scaled lipid accumulation score [1]: 0.944 (active)

Compound: CC1/C=C/C=C/C=C/C=C/C=C/C=C/C=C/C(OC2O[C@H](C)[C@@H](O)[C@H](N)[C@@H]2O)CC(O)C(C(=O)O)C(O)CC(=O)CC(O)CC(O)CC(O)CC(=O)CCCC(=O)CC(=O)OC1C(C)CC(C)C(O)CC(=O)c1ccc(N)cc1 (some centres undefined)
- scaled lipid accumulation score [1]: ≤ 0

Compound: CCN(CC)CC1CCCCN1CC(=O)N1c2ccccc2C(=O)Nc2cccnc21 (centres undefined)
- scaled lipid accumulation score [1]: ≤ 0 and ≤ -0.006

Compound: CCCCC/C=C\CC1OC1C/C=C\C/C=C\CCCC(=O)O (centres undefined)
- scaled lipid accumulation score (library stock concentration: 100 uM): ≤ -0.021

Compound: O=C(O)CCC/C=C\C[C@@H]1[C@@H](/C=C/[C@@H](O)COc2ccccc2)[C@H](O)C[C@@H]1O [16-phenoxy tetranor Prostaglandin F2.alpha.]
- scaled lipid accumulation score [3]: ≤ 0

Compound: CCN1CCN(c2ccc(Nc3cc(N(C)C(=O)Nc4c(Cl)c(OC)cc(OC)c4Cl)ncn3)cc2)CC1
- scaled lipid accumulation score [4]: ≤ -0.009
- scaled lipid accumulation score [5]: ≤ -0.009
- scaled lipid accumulation score [6]: 0.01
- scaled lipid accumulation score [1]: 0.291

Compound: CCC[C@H](Nc1nc(-c2ccc(NC(=O)NCC)c(OC)c2)ncc1C)c1cccnc1 [CYT997 (Lexibulin)]
- scaled lipid accumulation score [2]: 0.682
- scaled lipid accumulation score [1]: 0.758

Compound: COc1ccc(-c2cc3nccn3c(Nc3ncccc3C(N)=O)n2)cc1OC
- scaled lipid accumulation score [4]: 0.088
- scaled lipid accumulation score [5]: ≤ -0.009
- scaled lipid accumulation score [6]: 0.133
- scaled lipid accumulation score [1]: 0.349

Compound: C[N+](C)(C)CCO.[Cl-] [Choline chloride]
- scaled lipid accumulation score [1]: ≤ -0.027
- scaled lipid accumulation score (library stock concentration: 14.3 mM): ≤ 0

Compound: C[N+](C)(C)CCO.[Cl-] [Choline Chloride]
- scaled lipid accumulation score [2]: ≤ 0
- scaled lipid accumulation score [1]: 0.043

Compound: N#CC(=Cc1ccc2[nH]ccc2c1)C(N)=C(C#N)C#N
- scaled lipid accumulation score (library stock concentration: 19.3 mM): 0.606

Compound: COc1ccc(C2=NC(c3ccc(Cl)cc3)C(c3ccc(Cl)cc3)N2C(=O)N2CCNC(=O)C2)c(OC(C)C)c1 (centres undefined) [Nutlin-3b]
- scaled lipid accumulation score [2]: ≤ -0.009
- scaled lipid accumulation score [1]: ≤ 0

Compound: COc1ccc(C2=N[C@@H](c3ccc(Cl)cc3)[C@@H](c3ccc(Cl)cc3)N2C(=O)N2CCNC(=O)C2)c(OC(C)C)c1
- scaled lipid accumulation score [3]: ≤ 0

Compound: COc1ccc(C2=NC(c3ccc(Cl)cc3)C(c3ccc(Cl)cc3)N2C(=O)N2CCNC(=O)C2)c(OC(C)C)c1 (centres undefined) [Nutlin-3a]
- scaled lipid accumulation score [2]: 0.207

Compound: COc1ccc(C2=N[C@@H](c3ccc(Cl)cc3)[C@H](c3ccc(Cl)cc3)N2C(=O)N2CCNC(=O)C2)c(OC(C)C)c1 [Nutlin-3a]
- scaled lipid accumulation score [1]: 0.954 (active)

Compound: COc1ccc(C2=N[C@@H](c3ccc(Cl)cc3)[C@@H](c3ccc(Cl)cc3)N2C(=O)N2CCNC(=O)C2)c(OC(C)C)c1 [Nutlin-3]
- scaled lipid accumulation score [2]: 0.168
- scaled lipid accumulation score [1]: 0.829

Compound: CCCCCCCCCCCCCCCCCCOCC(O)COP(=O)([O-])OCC[N+](C)(C)C (centres undefined)
- scaled lipid accumulation score [3]: ≤ 0

Compound: CCCCCCCCCCCCCCCCCC(=O)OCC [Stearic Acid ethyl ester]
- scaled lipid accumulation score [3]: ≤ 0

Compound: c1ccc2c(c1)CCCc1cc(NCCN3CCOCC3)nnc1-2
- scaled lipid accumulation score: 0.038

Compound: O=C(NCCN1CCOCC1)c1ccc(Cl)cc1
- scaled lipid accumulation score [2]: ≤ 0
- scaled lipid accumulation score [1]: ≤ 0

Compound: O=C1C(Cl)=C(NCCN2CCOCC2)C(=O)c2ncccc21
- scaled lipid accumulation score [1]: 1.04 (active)

Compound: O=C(NCCN1CCOCC1)c1ccc(Cl)cc1 [Moclobemide]
- scaled lipid accumulation score: 0.059
- scaled lipid accumulation score [1]: 0.047

Compound: O=C(NCCN1CCOCC1)c1ccc(Cl)cc1 [4-Chloro-N-(2-morpholin-4-yl-ethyl)-benzamide]
- scaled lipid accumulation score [1]: ≤ 0

Compound: CN1Cc2sccc2C(c2ccc(O)c(O)c2)C1 (centres undefined)
- scaled lipid accumulation score [1]: 0.005

Compound: CC(=O)N[C@@H](CSC/C=C(\C)CC/C=C(\C)CCC=C(C)C)C(=O)O [Acetyl (N)-s-farnesyl-l-cysteine]
- scaled lipid accumulation score (library stock concentration: 13.6 mM): ≤ -0.021

Compound: CC(=O)N[C@@H](CSC/C=C(\C)CC/C=C(\C)CCC=C(C)C)C(=O)O [N-acetyl-S-farnesyl-L-Cysteine]
- scaled lipid accumulation score [3]: ≤ 0

Compound: CS(=O)(=O)Nc1c(O)ccc2c1CCCC2C1=NCCN1 (centres undefined)
- scaled lipid accumulation score [1]: 0.027

Compound: COc1cc(C=C(C#N)C(N)=O)cc(CSc2nc3ccccc3s2)c1O [Tyrphostin AG-825]
- scaled lipid accumulation score (library stock concentration: 12.6 mM): 0.042

Compound: c1ccc(-c2cnc(Nc3ccc(OCCN4CCCC4)cc3)s2)cc1 [Flt-3 Inhibitor III]
- scaled lipid accumulation score [2]: 1.17 (active)

Compound: c1cc(-c2cnn3cc(-c4ccc(OCCN5CCCCC5)cc4)cnc23)ccn1 [AMPK Inhibitor, Compound C]
- scaled lipid accumulation score [2]: ≤ 0

Compound: Cc1cnc(Nc2ccc(OCCN3CCCC3)cc2)nc1Nc1cccc(S(=O)(=O)NC(C)(C)C)c1
- scaled lipid accumulation score [4]: 0.07
- scaled lipid accumulation score [5]: 0.23
- scaled lipid accumulation score [6]: 0.765
- scaled lipid accumulation score [2]: 0.703
- scaled lipid accumulation score [1]: 0.345 and 0.579

Compound: c1cc(-c2cnn3cc(-c4ccc(OCCN5CCCCC5)cc4)cnc23)ccn1 [Dorsomorphin]
- scaled lipid accumulation score [4]: ≤ 0
- scaled lipid accumulation score [5]: ≤ 0
- scaled lipid accumulation score [6]: 0.557
- scaled lipid accumulation score [1]: 0.469

Compound: CCCCC[C@H](O)C/C=C1/C(=O)C[C@H](O)[C@@H]1C/C=C\CCCC(=O)O [.DELTA.12-Prostaglandin D2]
- scaled lipid accumulation score [3]: ≤ 0

Compound: CCCCC/C=C\C/C=C\CC/C=C\CCCC(=O)O [Pinolenic Acid]
- scaled lipid accumulation score [3]: 0.009

Compound: NC(=O)N1C(=O)/C(=C(\O)c2cccs2)c2cc(Cl)ccc21 [Tenidap]
- scaled lipid accumulation score [1]: ≤ -0.001

Compound: O=C(O)c1cc(O)c2ccc(Cl)cc2n1 [7-Chlorokynurenic acid]
- scaled lipid accumulation score [1]: 0.023

Compound: Cc1cnc(-c2ccccc2C(C)C)nc1NCc1ccc(-n2ccnn2)cc1
- scaled lipid accumulation score [2]: ≤ -0.009
- scaled lipid accumulation score [1]: ≤ 0

Compound: Nc1cc(N2CCCCC2)nc(N)[n+]1OS(=O)(=O)[O-] [Minoxidil sulfate]
- scaled lipid accumulation score (library stock concentration: 17.3 mM): ≤ -0.021

Compound: C=CCCCCCCCCC(=O)O [Undecylenic acid]
- scaled lipid accumulation score (library stock concentration: 10.9 mM): ≤ 0

Compound: O=S(=O)(c1cccc2cnccc12)N1CCCNCC1 [Fasudil hydrochloride]
- scaled lipid accumulation score [1]: 0.07

Compound: NCCNS(=O)(=O)c1cccc2c(Cl)cccc12 [A3 hydrochloride]
- scaled lipid accumulation score [1]: ≤ 0

Compound: O=S(=O)(c1cccc2cnccc12)N1CCCNCC1 [Fasudil (HA-1077) HCl]
- scaled lipid accumulation score [2]: ≤ 0
- scaled lipid accumulation score [1]: 0.14

Compound: O=S(=O)(c1cccc2c(Cl)cccc12)N1CCCNCC1 [listing 1 of 2 here]
- scaled lipid accumulation score [1]: 1.02 (active)

Compound: O=S(=O)(c1cccc2c(I)cccc12)N1CCCNCC1 [listing 1 of 2 here]
- scaled lipid accumulation score [1]: 0.931 (active)

Compound: O=S(=O)(c1cccc2c(I)cccc12)N1CCCNCC1 [listing 2 of 2 here]
- scaled lipid accumulation score [4]: ≤ -0.001
- scaled lipid accumulation score [5]: ≤ -0.001
- scaled lipid accumulation score [6]: 0.204

Compound: CC1CN(S(=O)(=O)c2cccc3cnccc23)CCN1 (centres undefined)
- scaled lipid accumulation score [1]: 0.164

Compound: O=S(=O)(c1cccc2cnccc12)N1CCNCC1
- scaled lipid accumulation score [1]: 0.248

Compound: O=S(=O)(c1cccc2c(Cl)cccc12)N1CCCNCC1 [listing 2 of 2 here]
- scaled lipid accumulation score (library stock concentration: 15.4 mM): 0.912 (active)

Compound: O=S(=O)(c1cccc2cnccc12)N1CCCNCC1
- scaled lipid accumulation score [1]: 0.257

Compound: O=S(=O)(c1cccc2c(I)cccc12)N1CCCNCC1 [ML-7, Hydrochloride]
- scaled lipid accumulation score [2]: 0.25

Compound: O=c1[nH]ccc2c(S(=O)(=O)N3CCCNCC3)cccc12 [HA 1100 hydrochloride]
- scaled lipid accumulation score [1]: ≤ -0.001

Compound: O=S(=O)(c1cccc2cnccc12)N1CCCNCC1 [Fasudil]
- scaled lipid accumulation score (library stock concentration: 6.9 mM): ≤ -0.006
